According to PubChem BioAssay:
Where “and” joins values, the source holds several entries; their conditions need not be identical. Equal entries are not always repeated. Some structures have more than one record in an assay (separate samples or runs), and their calls can disagree. Calls of active or inactive are those of the source.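 The calls were made as follows, unless noted: active = inhibition at or above 50% relative to wild type and mutant plate controls; inactive = inhibition below 50%.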

What was measured:
[1] = inhibitors of TNFa-induced NFkB p65 translocation, primary screen, imaging, HUVEC, MLSMR starter and 10KST1 sets (AID 438;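 active = inhibition above 20% together with a positive visual image hit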;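 also: compound added about 3h40 before a 20 min TNFalpha stimulation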;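 as to inhibition: signal is the nuclear over cytoplasmic p65 intensity ratio per well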); settings: HUVEC TNFa-induced p65 nuclear translocation; cell count: measured here: nuclei count (cytotoxicity indicator), at 2.08 µM; inhibition: at 2 µM, stronger effect = higher value, 0% TNFa-plus-vehicle, 100% no-TNFa wells
[2] = reduction of polyQ htt aggregates in cells – imaging, exon1htt(103Q)mCFP cells, high-content imaging, primary screen (AID 483;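 active = visual image review flags a hit and inhibition of aggregation exceeds 20%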;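 also: compound exposure lasted 3 days before fixation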;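 as to nuclei count: percent of the per-plate median nuclei count of sample wells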); settings: exon1htt(103Q)mCFP cell line, aggregate imaging, at 2 µM; inhibition of aggregation: stronger effect = higher value; nuclei count: measured here: cell count, toxicity
[3] = endothelial E-selectin expression blockers – imaging, HUVEC, immunofluorescence, MLSMR starter and 10KST1 sets, primary screen (AID 487;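 active = visually confirmed hit in the image check and inhibition above 20%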;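 as to inhibition: signal is fraction of cell area covered by stained E-selectin grains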;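 as to nuclei count: 100% = median nuclei count of all wells on the same plate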); settings: HUVEC TNFalpha-induced E-selectin immunofluorescence imaging, at 2 µM; inhibition: stronger effect = higher value; nuclei count: measured here: cell number, toxicity
[4] = Primary imaging screen for DUSP6 inhibitors that restore phospho-Erk in transfected HeLa cells, chemical complementation (AID 609;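 active = compounds giving at least 50% inhibition in the cell-based MKP-3 phosphatase rescue imaging test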;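 as to inhibition: phospho-Erk level distribution per well compared with pooled transfected vehicle control wells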); settings: HeLa MKP-3 transfected, phospho-Erk imaging KS statistic, at 10 µM, cells stimulated with TPA for 15 min
[5] = biological target: Dual specificity protein phosphatase 6 (Homo sapiens) (UniProt Q16828); experiment: as above; settings: HeLa MKP-3 transfected, phospho-Erk imaging KS statistic; at 10 µM; stronger effect = higher value; cells stimulated with TPA for 15 min
Dual specificity protein phosphatase 6 (Homo sapiens), sequence (Q16828 whole entry, looked up): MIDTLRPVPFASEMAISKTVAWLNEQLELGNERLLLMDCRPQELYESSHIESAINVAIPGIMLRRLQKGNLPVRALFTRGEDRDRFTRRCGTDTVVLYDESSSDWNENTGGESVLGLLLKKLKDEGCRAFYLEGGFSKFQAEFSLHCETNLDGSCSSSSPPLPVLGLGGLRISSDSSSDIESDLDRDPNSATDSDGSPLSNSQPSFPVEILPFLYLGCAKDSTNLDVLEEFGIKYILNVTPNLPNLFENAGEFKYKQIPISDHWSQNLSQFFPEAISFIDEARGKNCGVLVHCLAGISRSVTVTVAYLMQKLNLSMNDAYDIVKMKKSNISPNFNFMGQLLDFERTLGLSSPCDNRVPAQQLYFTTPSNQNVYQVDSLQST

[6] = biological target: Voltage-gated potassium channel subunit beta-2 (Rattus norvegicus) (UniProt P62483); experiment: inhibitors of rat Kvbeta2 reductase activity – biochemical, NADPH fluorescence, primary screen (AID 622;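 active = fluorescence slope higher than the sample average by over 3 SD, cut at about -0.22 in these data, passing the limit was not always enough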;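 also: slope of raw intensity against log time taken from 70 to 1610 s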); settings: recombinant KvBeta, 4-cyanobenzaldehyde reduction, at 10 µM, stronger effect = higher value
Voltage-gated potassium channel subunit beta-2 (Rattus norvegicus), sequence (P62483 whole entry, looked up): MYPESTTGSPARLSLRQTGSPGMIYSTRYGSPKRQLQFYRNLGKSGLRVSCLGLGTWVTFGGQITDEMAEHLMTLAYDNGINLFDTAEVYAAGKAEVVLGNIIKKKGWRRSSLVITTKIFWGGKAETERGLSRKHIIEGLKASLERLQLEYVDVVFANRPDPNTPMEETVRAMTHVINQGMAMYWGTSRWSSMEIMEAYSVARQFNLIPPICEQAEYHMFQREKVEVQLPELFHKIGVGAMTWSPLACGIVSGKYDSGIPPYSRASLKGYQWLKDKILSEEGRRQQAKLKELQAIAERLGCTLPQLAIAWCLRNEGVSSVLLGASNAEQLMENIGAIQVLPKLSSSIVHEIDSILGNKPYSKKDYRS

[7] = biological target: Voltage-gated potassium channel subunit beta-2 (Rattus norvegicus) (UniProt P62483); experiment: enhancers of rat Kvbeta2 NADPH turnover – biochemical, NADPH fluorescence, primary screen (AID 623;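 active = NADPH fluorescence slope more negative than the mean of all samples by about 3 SD, 99.7% confidence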;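 also: fluorescence intensity change per second fitted from 20 to 320 s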); settings: Recombinant KvBeta, NADPH fluorescence decrease slope, 10 min; at 10 µM; stronger effect = lower value
[8] = biological target: Alpha-2C adrenergic receptor (Homo sapiens) (UniProt P18825); experiment: compounds altering alpha2C-coupled GIRK flux – cell-based, HEK293 alpha2C/GIRK1/2, thallium flux, primary screen (AID 624;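 active = fluorescence slope after compound addition differing from the mean of all screened samples at 99.7% confidence, in either direction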;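 also: slope of fluorescence ratio to pre-addition baseline per second over 15 to 24 s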); settings: thallium flux BTC fluorescence, at 10 µM, actives lie on both sides
Alpha-2C adrenergic receptor (Homo sapiens), sequence (P18825 whole entry, looked up): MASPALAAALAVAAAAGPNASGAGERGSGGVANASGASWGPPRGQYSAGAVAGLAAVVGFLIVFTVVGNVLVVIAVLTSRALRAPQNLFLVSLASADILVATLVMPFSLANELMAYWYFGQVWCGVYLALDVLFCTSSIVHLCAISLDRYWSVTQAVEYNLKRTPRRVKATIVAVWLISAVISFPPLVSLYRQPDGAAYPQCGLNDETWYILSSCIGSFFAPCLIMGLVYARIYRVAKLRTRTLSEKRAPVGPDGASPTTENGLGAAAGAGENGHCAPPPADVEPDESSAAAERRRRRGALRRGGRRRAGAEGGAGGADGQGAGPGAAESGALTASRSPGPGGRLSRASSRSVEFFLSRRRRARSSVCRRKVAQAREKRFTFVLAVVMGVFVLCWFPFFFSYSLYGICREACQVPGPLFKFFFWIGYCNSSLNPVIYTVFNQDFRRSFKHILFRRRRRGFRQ

[9] = inhibitors of larval lipid processing in zebrafish, primary screen, whole organism, PED6 fluorescence, gall bladder and intestine (AID 686;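 active = a full or partial loss of lipid-probe fluorescence in the fish gall bladder, intestine or both, judged by eye; inactive = no fluorescence loss, or compound toxic to the fish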;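 also: larvae 5 to 7 days old with five fish per well; signal comes from phospholipase A2 cleavage of quenched PED6 carried via bile; overnight exposure to compound and PED6 before scoring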); settings: Zebrafish larvae PED6 lipid processing, fluorescence scoring; screened at 20 µM (by protocol)
[10] = loss of swimming-algae plug formation – whole organism, Chlamydomonas reinhardtii, WT vs cilia-less mutant, absorbance, 96-well, primary screen (AID 463189); settings: Chlamydomonas reinhardtii gravitaxis, OD600 absorbance, 2 days; at 10 µM; stronger effect = higher value;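 also: 0% = wild type cc124 cells in DMSO and 100% = ciliumless bld1 mutant cells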
[11] = blockers of RIG-like receptor reporter activation – cell-based, Sendai virus stimulus, luciferase, 10K MLSCN set, TLR/RLR signaling modifier project, primary screen (AID 602276;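 active = inhibition at or above 50% at 10 µM; inactive = inhibition below 50%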;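 also: firefly luciferase from ISG56 promoter only with Renilla not read in this screen; 0% = Sendai virus plus DMSO and 100% = medium plus DMSO without virus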); settings: HEK293 RL24 IRF3 luciferase reporter, at 10 µM, stronger effect = higher value
[12] = TLR3 IRF3 reporter activation blockers – cell-based, poly I:C stimulus, luciferase, 10K MLSCN set, primary screen (AID 602277;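 active = inhibition of the reporter signal at or above 50%; inactive = inhibition below 50%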); settings: HEK293-TLR3 RL24 IRF3 luciferase reporter, at 10 µM, stronger effect = higher value
[13] = measured here: cell density z-score
[14] = measured here: nuclear c-Myc green intensity z-score
[15] = measured here: nuclear pErk red intensity z-score, stronger effect = higher value

| SMILES | cell count [1] | inhibition [1] | inhibition of aggregation [2] | nuclei count [2] | inhibition [3] | nuclei count [3] | z-score [4, 13] | z-score [4, 14] | z-score [4, 15] | inhibition [5] | fluorescence slope [6] | NADPH fluorescence slope [7] | slope [8] | outcome [9] | inhibition [10] | inhibition [11] | inhibition [12] |
| --- | --- | --- | --- | --- | --- | --- | --- | --- | --- | --- | --- | --- | --- | --- | --- | --- | --- |
| Cc1cccc(N(C)C(=S)Oc2ccc3ccccc3c2)c1 | 604 | -0.1% (inactive) | 1.5% (inactive) | 115% | -124% (inactive) | 117% | -0.0512 | 0.405 | -0.61 | 5.42% (inactive) | -0.463 (inactive) | -2.6e-05 (inactive) | 0.00625 (inactive) | active; weak signal in gallbladder and intestine | 97.3% (active) | -6.47% (inactive) | -10.7% (inactive) |
| CCN(CC)CCOC(=O)C(c1ccccc1)c1ccccc1 | 533 | -8.8% (inactive) | 19.8% (inactive) | 104% | -7.9% (inactive) | 122% | -0.21 | -0.778 | -0.535 | 7.39% (inactive) | -0.478 (inactive) | -3.2e-05 (inactive) | 0.00418 (inactive) | inactive | -5.27% (inactive) | 9.86% (inactive) | 40.1% (inactive) |
| NCc1ccc(S(N)(=O)=O)cc1 | 705 | -2.8% (inactive) | 26.6% (inactive) | 107% | -71.2% (inactive) | 118% | 0.933 | -0.356 | -0.92 | 21.2% (inactive) | -0.453 (inactive) | -9.2e-05 (inactive) | 0.00484 (inactive) | inactive | 1.96% (inactive) | 14% (inactive) | 32.7% (inactive) |
| COc1ccc2cnn(-c3ccccc3C)c(=O)c2c1OC | 613 | -6.2% (inactive) | 1.9% (inactive) | 116% | -124% (inactive) | 157% | 0.481 | 0.125 | 1.16 | -6.48% (inactive) | -0.372 (inactive) | -3.7e-05 (inactive) | 0.00535 (inactive) | inactive | 9.21% (inactive) | 9.25% (inactive) | 5.14% (inactive) |
| CC(=O)[C@H]1[C@H](C#N)C[C@H]2[C@@H]3CC=C4C[C@@H](O)CC[C@]4(C)[C@H]3CC[C@@]21C | 645 | -9.3% (inactive) | -4.8% (inactive) | 106% | -91.5% (inactive) | 119% | 0.975 | -0.917 | -0.46 | -2.46% (inactive) | -0.457 (inactive) | -4e-05 (inactive) | 0.00539 (inactive) | inactive | 14.4% (inactive) | 10.7% (inactive) | 42.4% (inactive) |
| O=C(c1cccc2ccccc12)N1CCC(N2CCN(c3ccccc3)CC2)CC1 | 373 | -1.4% (inactive) | 12.1% (inactive) | 95.9% | -64.1% (inactive) | 81.4% | 0.565 | 1.38 | -0.642 | 13.2% (inactive) | -0.528 (inactive) | -1.2e-05 (inactive) | 0.00499 (inactive) | inactive | 29.4% (inactive) | 4.24% (inactive) | 21.4% (inactive) |
| CC[C@]1(O)CC2CN(CCc3c([nH]c4ccccc34)[C@@](C(=O)OC)(c3cc4c(cc3OC)N(C=O)[C@H]3[C@@](O)(C(=O)OC)[C@H](OC(C)=O)[C@]5(CC)C=CCN6CC[C@]43[C@@H]65)C2)C1 (stereo not given in full) | 496 | 31.7% (active) | -69.9% (inactive) | 1.5% | -122% (inactive) | 76.8% | 0.276 | -0.499 | 1.19 | 27.9% (inactive) | -0.439 (inactive) | -3.8e-07 (inactive) | 0.00563 (inactive) | inactive | -2.94% (inactive) | 32.7% (inactive) | 85.7% (active) |
| CSc1ccc2c(c1)N(CCC1CCCCN1C)c1ccccc1S2 (stereo not given) | 643 | -2.7% (inactive) | 4.7% (inactive) | 89.1% | -54.8% (inactive) | 119% | 0.315 | 3.44 | 1.46 | -4.44% (inactive) | -0.555 (inactive) | -5.2e-05 (inactive) | 0.00348 (inactive) | inactive | 77.2% (active) and 160% (active) | 32% (inactive) | 30% (inactive) |
| CCN(CC)c1ccc2c(C)c(-c3ccc(N)cc3)c(=O)oc2c1 | 446 | -5% (inactive) | 6.3% (inactive) | 98.2% | 25% (inactive) | 149% | 0.788 | 0.208 | -0.594 | -4.78% (inactive) | -0.133 (active) | 0 (inactive) | 0.00526 (inactive) | inactive | 55.8% (active) | -44% (inactive) | -91% (inactive) |
| Cc1[nH]c2ccc(F)cc2c(=O)c1SC(F)(F)C(F)C(F)(F)F (stereo not given) | 491 | -1.1% (inactive) | 4% (inactive) | 77.7% | -48.3% (inactive) | 123% | -0.588 | 0.342 | -0.414 | 2.46% (inactive) | -0.42 (inactive) | -3.8e-05 (inactive) | 0.0059 (inactive) | inactive | -4.7% (inactive) | 14.5% (inactive) | 20.3% (inactive) |
| CN1CCN(CCCN2c3ccccc3Sc3ccc(C(F)(F)F)cc32)CC1 | 613 | 4.1% (inactive) | -9.7% (inactive) | 101% | -23.1% (inactive) | 121% | 0.592 | 0.844 | 1.24 | -5.24% (inactive) | -0.437 (inactive) | -1.6e-05 (inactive) | 0.00437 (inactive) | inactive | 35.7% (inactive) and 164% (active) | 18.2% (inactive) | 40.2% (inactive) |
| CC(=O)[C@@]1(O)CC[C@H]2[C@@H]3CCC4=CC(=O)CC[C@]4(C)[C@H]3[C@@H](O)C[C@@]21C | 623 | 0.5% (inactive) | 16.3% (inactive) | 83% | -142% (inactive) | 140% | -0.503 | -0.682 | 0.228 | -4.44% (inactive) | -0.495 (inactive) | -5.2e-05 (inactive) | 0.00465 (inactive) | inactive | -7.94% (inactive) | 8.03% (inactive) | 38.5% (inactive) |
| COc1ccc2c(c1OC)C(=O)O[C@@H]2[C@H]1c2c(cc3c(c2OC)OCO3)CCN1C | 567 | 1.8% (inactive) | 0.2% (inactive) | 97.2% | -22.4% (inactive) | 112% | 0.15 | -0.163 | -0.0552 | 23.4% (inactive) | -0.46 (inactive) | -6.4e-05 (inactive) | 0.00541 (inactive) | inactive | -5.91% (inactive) and 3.65% (inactive) | 0.328% (inactive) | 32.2% (inactive) |
| COc1ccc(CCN2CCC(Nc3nc4ccccc4n3Cc3ccc(F)cc3)CC2)cc1 | 525 | -1.3% (inactive) | -3% (inactive) | 83.3% | -28.6% (inactive) | 107% | -0.393 | 1.49 | 0.359 | 7.39% (inactive) | -0.513 (inactive) | -0.000106 (inactive) | 0.00466 (inactive) | inactive | 133% (active) | -3.81% (inactive) | -23.6% (inactive) |
| C#CCN(C)Cc1ccccc1 | 613 | -8.1% (inactive) | 11.2% (inactive) | 96.3% | -105% (inactive) | 135% | 1.46 | -0.921 | -1.15 | 13.3% (inactive) | -0.461 (inactive) | -3.5e-05 (inactive) | 0.00478 (inactive) | inactive | -8.12% (inactive) and 10.4% (inactive) | 18.7% (inactive) | 42.3% (inactive) |
| COc1ccc(C2=Nn3c(nnc3-c3ccccc3)SC2)cc1OC | 523 | -5.5% (inactive) | -6.6% (inactive) | 92.4% | -126% (inactive) | 132% | -0.336 | 0.955 | 0.104 | -11.5% (inactive) | -0.413 (inactive) | -0.000132 (inactive) | 0.00597 (inactive) | inactive | 2.7% (inactive) | 25% (inactive) | 40.2% (inactive) |
| CCN(CC)CCNC(=O)c1cc(S(C)(=O)=O)ccc1OC | 676 | -4.3% (inactive) | 0.8% (inactive) | 118% | -40% (inactive) | 137% | -1.16 | -0.48 | 0.595 | 1.48% (inactive) | -0.508 (inactive) | -3.1e-05 (inactive) | 0.00485 (inactive) | inactive | 3.78% (inactive) and -4.27% (inactive) | 21.3% (inactive) | 35.4% (inactive) |
| CC(=O)Nc1nnc(S(N)(=O)=O)s1 | 660 | -4.8% (inactive) | -0.3% (inactive) | 93.8% | -29.7% (inactive) | 122% | -0.588 | -1.08 | 0.272 | 13.3% (inactive) | -0.462 (inactive) | -6.7e-05 (inactive) | 0.0054 (inactive) | active; no signal in intestine only | 0.808% (inactive) and -5.65% (inactive) | -14.2% (inactive) | 1.99% (inactive) |
| c1ccc(SCc2nc3ccccc3[nH]2)nc1 | 407 | -12.9% (inactive) | -9.8% (inactive) | 107% | -65.1% (inactive) | 119% | 0.727 | 0.54 | -0.488 | 9.39% (inactive) | -0.624 (inactive) | -2.9e-05 (inactive) | 0.00427 (inactive) | inactive; toxic | 13.1% (inactive) | -49.8% (inactive) | -119% (inactive) |
| COc1ccc(CCN(C)CCCC(C#N)(c2cc(OC)c(OC)c(OC)c2)C(C)C)cc1OC (stereo not given) | 602 | 1.1% (inactive) | 6% (inactive) | 88.6% | -34.1% (inactive) | 114% | 2.13 | 0.829 | -0.736 | 30.1% (inactive) | -0.466 (inactive) | -1e-05 (inactive) | 0.00502 (inactive) | inactive | 4.56% (inactive) and -3.63% (inactive) | 3.72% (inactive) | 17% (inactive) |
